Reference: PubChem BioAssay AID488890 (Southern Research Specialized Biocontainment Screening …, 2010)
The whole screen tested about 320,000 compounds, of which about 1,300 (0.41%) were called active. Not shown: some 3% with an inconclusive outcome. How the calls were made is not given here. These entries were drawn from the full list. Potency and affinity values are given separately.

Experiment: growth inhibition of non-replicating M. tuberculosis (AID 488890);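 further: plate controls were DMSO cells for no effect and high antibiotic wells for full effect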
Details: Mycobacterium tuberculosis non-replicating, at 25 µM, stronger effect = higher value

SMILES	inhibition
COc1ccc(C2CC(C(F)(F)F)n3ncc(C(=O)O)c3N2)cc1OC (stereo not given)	-8.85%
COc1cc(OC)cc(C(=O)NC(=S)N2C[C@H]3C[C@H](C2)c2cccc(=O)n2C3)c1	-9.19%
CN(CC(=O)NCc1cccnc1)S(=O)(=O)c1ccc(F)cc1	-7.08%
COc1ccc(/C=N/NC(=O)c2ccccc2OCc2ccccc2)c(OC)c1	32%
C/C(=N\NC(=O)Cc1ccc([N+](=O)[O-])cc1)c1cccnc1	-2.22%
Cc1cc(C(=O)NNC(=O)c2cccs2)c(C)o1	5.92%
COc1ccccc1C(=O)Nc1ccc(S(=O)(=O)Nc2nccs2)cc1	16%
COc1cccc(C2C(C#N)=C(N)SC(c3ccccc3)C2[N+](=O)[O-])c1 (stereo not given)	20.5%
Cc1ccccc1C1=NC(c2ccc(F)cc2F)ON1 (stereo not given)	8.21%
O=C(NCCCN1CCOCC1)c1ccccc1-c1ccccc1	3.82%
CSc1ccccc1NC(=O)c1cc(C)on1	1.57%
COc1cc(C(=O)Nc2nc(OC)c(-c3ccccc3)c(OC)n2)cc(OC)c1OC	-16.2%
COc1cc(/C=N/NC(=O)COc2ccccc2C)ccc1OC(=O)c1cccs1	30.8%
COc1ccc(/C=N/NC(=O)c2cccnc2)cc1CN1CCOCC1	8.75%
COc1cc(/C=N/NC(=O)CNC(=O)c2ccccc2)ccc1OC(=O)c1cccs1	39.5%
CCOc1cc(/C=N/NC(=O)COc2ccccc2C)ccc1OC(=O)c1cccs1	9.01%
CCOc1cc(/C=N/NC(=O)COc2ccc(C)cc2)ccc1OC(=O)c1cccs1	48.1%
COc1cc(/C=N/NC(=O)c2ccncc2)ccc1OC(=O)c1cc(OC)c(OC)c(OC)c1	52.1%
COc1ccc(/C=N/NC(=O)c2ccc(Br)cc2)cc1CN1CCOCC1	-2.91%
COc1cc(/C=N\NC(=O)c2ccc(C)nc2)ccc1OC(=O)c1cccc(F)c1	-1.23%
COc1cc2[nH]c(=O)n(CCC(=O)NCCC(C)C)c(=O)c2cc1OC	-11%
O=C(NCCC1CCCCN1S(=O)(=O)c1cccs1)C(=O)NCc1ccccc1 (stereo not given)	10.3%

SMILES	inhibition
CC1(C)CC(=O)C=C(/C=C/c2ccccc2)C1	-7.3%
COc1ccc(CN(C)C(=O)c2ccc(NS(=O)(=O)c3ccc4[nH]c(=O)[nH]c4c3)cc2)c(OC)c1OC	35.7%
O=C(N/N=C/C(Br)=C/c1ccccc1)c1ccccc1F	49.9%
O=C(c1cc(S(=O)(=O)N2CCC3(CC2)OCCO3)ccc1F)N1CCC2(CC1)OCCO2	-5.64%
CCOCC(=O)OCC(=O)NC12CC3CC(CC(C3)C1)C2	-7.93%
CCOC(=O)N1CCN(C(=O)NC23CC4CC(CC(C4)C2)C3)CC1	-9.51%
CCCN1CCN(S(=O)(=O)c2ccc(-n3cnnn3)cc2)CC1	0.97%
COc1ccc(CCNC(=O)C2CCCN(S(=O)(=O)N3CCCCCC3)C2)cc1OC (stereo not given)	14.5%
CCOc1ccc(/C=C/C(=O)N(CC)CC(=O)Nc2ccc3c(c2)OCCO3)cc1OC	13.6%
COc1ccc(N2CCN(Cc3nc4cc(Cl)ccc4c(=O)[nH]3)CC2)cc1	0.72%
CCCn1nnnc1NCc1ccc(F)cc1	24.5%
CCCn1nnnc1NCc1ccc(OC)cc1	37%
CC(C)c1ccc(CNc2nnnn2C)cc1	44.6%
CCCn1nnnc1NCc1ccc(N(C)C)cc1	2.84%
CN(Cc1ccccc1)C(=O)COC(=O)C1CCN(S(=O)(=O)c2ccc(Cl)c(C(F)(F)F)c2)CC1	-14.1%
CC1CCN(C(=O)C2CCC(CNc3c(N4CCCCC4)c(=O)c3=O)CC2)CC1 (stereo not given)	15.8%
Cc1ccc(-n2cc(CNCCN3CCOC3=O)c(-c3ccc(F)cc3)n2)cc1	26.6%
COc1ccc(-c2nn(-c3ccccc3F)cc2CNCCn2nc(C)cc2C)cc1	52.6%
O=Cc1cn(-c2ccccc2)nc1-c1ccc(F)cc1	1.85%
OCc1cn(-c2ccccc2)nc1-c1ccc(-c2nn(-c3ccccc3)cc2CO)cc1	-3.64%
O=C(c1ccc2oc(Cc3ccc(Cl)cc3)nc2c1)N1CC[C@H](O)C1	-2.21%
CC#CCN(Cc1ccco1)C(=O)c1ccc(OC2CCN(Cc3ccccn3)CC2)cc1	10.1%

SMILES	inhibition
COc1ccc(/C=C(/C#N)C(=O)Nc2cccnc2)cc1OC	-2.65%
C#CCOCCOCCOCCNc1nc(N2CCN(C(=O)C([C@@H](C)CC)n3cc(C(N)CC(C)C)nn3)CC2)nc(N2CCN(C(=O)[C@H](CCC(=O)O)n3cc(C(N)CC(C)C)nn3)CC2)n1 (stereo not given in full)	-10.1%
Cc1ccccc1N=C(NO)c1nonc1N	-6.6%
O=C(O)c1ccc(Cl)c(S(=O)(=O)Nc2cccc(C(=O)Nc3cccc(C(F)(F)F)c3)c2)c1	26.6%
COc1cc(C=Nc2c(C)cc(C)cc2C)ccc1OC(C)=O	-9.04%
COc1cc(SC)ccc1C(=O)Nc1cccc(S(=O)(=O)NC2=NCCC2)c1	24.7%
O=c1c2cc(F)ccc2sn1-c1ccccc1	20.9%
Cc1ccc(C)c(-n2sc3ccc(F)cc3c2=O)c1	-21.9%
Cc1ccc(S(=O)(=O)N2CCC(=O)N(C(CO)C(C)C)CC2)cc1 (stereo not given)	-0.84%
Cc1ccc(C(=O)c2ccc(C(F)(F)F)cc2)cc1	23.7%
CC(O)C(=O)N/N=C/c1ccccc1C(=O)O (stereo not given)	-1.19%
COc1ccc2[nH]c3c(Cl)ncnc3c2c1	66.1%
COc1ccc2c(c1)[nH]c1c(C)nccc12	0.33%
COc1ccc(NC(=O)C2CCCN(C(=O)c3ccc(Cl)cc3)C2)cc1Cl (stereo not given)	5.35%
CCOc1ccc(CNC(=O)Cn2ccc3cc(S(=O)(=O)N4CCCC4)ccc32)cc1	9.09%
CC(NC(=O)Cc1ccsc1)c1ccc(F)cc1 (stereo not given)	3.93%
COc1ccc(Br)c(C(=O)N2CCN(S(=O)(=O)/C=C/c3ccccc3)CC2)c1	17.6%
CCc1ccc(N2CC(C(=O)Nc3ccc(S(=O)(=O)NCC4CCCO4)cc3)CC2=O)cc1 (stereo not given)	-5.44%
CC1(C)CC(=O)C(=Cc2cn(-c3ccccc3)nc2-c2ccccc2)C(=O)C1	44.3%
O=Cc1cn(-c2ccccc2)nc1-c1ccccc1	-1.35%
NC(=O)N/N=C/c1cn(-c2ccccc2)nc1-c1cccs1	8.14%
O=C(N/N=C/c1cn(-c2ccccc2)nc1-c1cccs1)c1ccccc1F	3.19%

SMILES	inhibition
Cc1nc2ccccc2c(=O)n1/N=C/c1cn(-c2ccccc2)nc1-c1cccs1	3.43%
S=c1[nH]nc(-c2cccs2)n1/N=C/c1cn(-c2ccccc2)nc1-c1cccs1	-1.62%
Cc1ccc(/C=C2\SC(=S)N(CCC(=O)Nc3cccnc3)C2=O)cc1	2.99%
Cc1ccc(CN2CC(C(=O)N3CCN(c4ccccc4O)CC3)CC2=O)cc1 (stereo not given)	5.09%
COc1ccc2cc3cc(C(=O)N4CCN(c5ccccn5)CC4)oc3nc2c1	15.3%
CCOc1cc(/C=C/C(=O)N(CC)CC(=O)NCc2cccs2)cc(Cl)c1OC	11.9%
COc1ccccc1Cn1nnc2c(=O)[nH]c(C3CCN(C(=O)c4ccccc4Cl)CC3)nc21	33.2%
CC(=O)Nc1ccc(-c2csc(NC(=O)CCNC(=O)c3ccco3)n2)cc1	1.09%
O=C(COC(=O)CCS(=O)(=O)c1ccc(Cl)cc1)NCCc1ccc(Cl)cc1Cl	21.4%
COC(=O)c1cc(Br)c(=O)n(Cc2ccc(C(=O)O)cc2)c1	-0.84%
COC(=O)c1ccc(Cn2cc(C(F)(F)F)ccc2=O)cc1	69.9%
C[C@H](CO)N1C[C@H](C)[C@@H](CN(C)C(=O)NC2CCCCC2)Oc2c(NC(=O)Cc3ccccc3)cccc2C1=O	17.9%
CN(CC(=O)Nc1ccc(F)c(F)c1)S(=O)(=O)c1cccs1	2.99%
CCN(C[C@H]1N[C@@](C)(C(=O)OC)[C@H]2C(=O)N(C)C(=O)[C@@H]12)S(=O)(=O)c1ccc(OC)cc1	9.25%
CCC(CC)NC(=O)COc1ccc(OC)cc1C=O	-3.52%
COC(=O)COc1ccccc1/C=C1/NC(=O)NC1=O	5%
COC(=O)COc1cc(Cl)c(C=O)cc1OC	65.7%
COC(=O)COc1ccccc1C(N)=O	2.19%
COc1cccc(OC)c1C(=O)Nc1ccccc1C(=O)N1CCCCCC1	1.4%
NC(=O)CCN(C(=O)c1cccc(S(=O)(=O)N2CCc3ccccc32)c1)c1ccccc1	24.7%
O=C(COc1ccc2ccc(=O)oc2c1)Nc1nccs1	9.82%
CCOc1ccc(S(=O)(=O)N(C)c2ccc(OCC(=O)Nc3nccs3)cc2)cc1	20.7%

SMILES	inhibition
COc1cccc(OCC(=O)NNC(=O)c2cccs2)c1	88.2%
C/C(=N\NC(=O)COc1ccc2ccccc2c1)c1cccs1	1.6%
O=C(COc1ccccc1)Nc1ccncc1	49.4%
O=C(COc1ccccc1)Nc1nccs1	50.5%
COc1ccc(OCC(=O)Nc2ccncc2)cc1	67%
CCOc1ccc(CC(=O)Nc2nccs2)cc1	3.37%
CCc1cccc(OCC(=O)Nc2c[nH]c(=O)[nH]c2=O)c1	-17.2%
COc1ccc(N2CC(NS(=O)(=O)c3cccs3)CC2=O)cc1 (stereo not given)	-13.6%
CCOc1ccc(NC(=O)CSc2nnc(C(C)C)n2CC)cc1	11.7%
CCn1cc(/C=C(\NC(=O)c2ccccc2F)C(=O)NCCCn2ccnc2)c2ccccc21	14.8%
COc1ccc(NC(=O)CSc2nc(-c3ccco3)nc3cc(=O)[nH]n23)cc1Cl	14.5%
CCCN(Cc1nnc(-c2ccccc2Cl)o1)C(=O)c1ccc(C)c(S(=O)(=O)N2CCOCC2)c1	-1.62%
CC(=O)C[C@@H](O)CC(=O)[C@@H]1OC(=O)CCCCCCCc2ccccc21	4.28%
Cc1ccc(C(=O)Nc2scc(-c3ccccc3)c2C(=O)O)cc1	67.7%
CCOC(=O)c1c(C)[nH]c(C=O)c1Cc1cccc(Cl)c1	22.5%
NC(=O)c1ccccc1NC(=S)NC(=O)c1ccc(Br)o1	13.4%
O=C(CNc1ccc2ccccc2c1)N/N=C/c1ccccn1	56.7%
Cc1cc(OCC(=O)Nc2ccncc2)c(C)cc1Br	68%
Cc1cc(OCC(=O)Nc2ccncc2)cc(C)c1Br	62.5%
Cc1cc(C)cc(OCC(=O)Nc2ccncc2)c1	2.54%
Cc1ccc(OCC(=O)Nc2ccncc2)cc1	76.7%
O=C(COc1ccc([N+](=O)[O-])cc1)N/N=C/c1ccccn1	64.7%
